# FBW7 activator: activators of human E3 ligase FBW7; Q969H0; AlphaScreen FBW7–phospho-cyclin E peptide binding, activator screen; normalized activity (activation), % at 26.1 µM; hit rate 0.13% among 650,000; in the data active = normalized activity above about 1.9%;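 also: purified mutant Fbw7 with reduced substrate affinity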
# TEAD-YAP block: TEAD-YAP interaction inhibition | hit rate 1.4% among 640,000 | AID 1259422 | inhibition, % at 9.12 µM | HEK-TIYL cells, TEAD-Gal4/YAP UAS-luciferase luminescence; in the data active = inhibition above about 32%;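 also: 0% = median of test compound wells and 100% = reference inhibitor wells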
# MITF inh: blocks human microphthalmia-associated transcription factor; O75030; inhibition, % at 2.6 µM; AlphaScreen MITF homodimerization, bead proximity signal; hit rate 0.91% among 650,000; in the data active = inhibition above about 50%;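 also: 0% = vehicle wells with protein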
# Target sequence (O75030 whole entry, looked up): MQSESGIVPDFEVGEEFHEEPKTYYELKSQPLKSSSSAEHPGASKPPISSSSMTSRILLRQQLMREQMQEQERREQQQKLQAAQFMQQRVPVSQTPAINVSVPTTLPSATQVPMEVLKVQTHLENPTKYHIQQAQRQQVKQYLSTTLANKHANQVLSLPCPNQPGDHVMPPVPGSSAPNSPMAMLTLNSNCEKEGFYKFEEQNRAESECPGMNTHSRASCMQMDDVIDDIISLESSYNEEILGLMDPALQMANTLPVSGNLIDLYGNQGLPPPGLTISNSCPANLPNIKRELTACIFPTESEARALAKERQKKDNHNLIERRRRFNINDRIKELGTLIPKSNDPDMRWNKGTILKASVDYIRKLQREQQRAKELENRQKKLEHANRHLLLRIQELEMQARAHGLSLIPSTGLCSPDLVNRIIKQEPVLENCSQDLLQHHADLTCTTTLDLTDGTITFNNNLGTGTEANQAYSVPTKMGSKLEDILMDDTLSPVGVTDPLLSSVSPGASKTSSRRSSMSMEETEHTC
# GPR151 ag: activates the human receptor GPR151. Q8TDV0. PathHunter beta-arrestin GPR151 cells, luminescence. activation, % at 11.2 µM. hit rate 1% among 650,000. AID 1508602; in the data active = activation above about 4.9%;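 also: 0% = median of compound wells and 100% = cells with positive control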
# Starred values were filed as active, the others as inactive. This is a sample that favours compounds with a hit; in the whole collection about 3.5% have one here.
SMILES,FBW7 activator,TEAD-YAP block,MITF inh,GPR151 ag
Cn1/c(=N\N=C/c2ccc(O)cc2)sc2ccccc21,1.9*,-21.9,9.5,1.5
CCOC(=O)C(C#N)C(=O)c1ccc(F)c(F)c1 (centres undefined),0.1,0.0,-4.7,-1.2
O=[N+]([O-])c1ccc(S(=O)(=O)Nc2cccc3cc4ccccc4nc23)cc1,0.3,79.6*,23.7,-1.1
COC(=O)Nc1cc([N+](=O)[O-])cc([N+](=O)[O-])c1Br,-0.3,98.7*,-4.4,4.5
CC(=O)Nc1ccc(Nc2nc(-c3c(C)nc4ccccn34)cs2)cc1,-0.1,50.4*,-5.7,0.4
OC[C@@H]1CCCN1c1ccnc2c(-c3ccccc3Cl)cnn12,-0.1,48.4*,1.4,-1.0
CCOc1cc(/C=N/NC(=O)C(=O)N/N=C/c2ccc(O)c(OCC)c2)ccc1O,0.0,4.0,-1.2,0.7
Oc1ccc(CCNc2nc(Nc3cnccn3)nc3c2ncn3-c2ccsc2)cc1,0.0,66.5*,2.2,-1.1
CCOC(=O)c1cccc(NC2C=CS(=O)(=O)C2)c1 (centres undefined),-0.5,62.9*,-6.4,1.9
Cc1cccc(NC(c2cccc(Cl)c2)c2ccc3cccnc3c2O)n1 (centres undefined),-0.3,47.7*,4.0,-1.4
CCCCN(CC)S(=O)(=O)c1cc(C(=O)Nc2ccc(Oc3ccccc3)cc2)ccc1F,-0.1,59.9*,-3.6,0.4
N#Cc1cc(-c2ccnc(Nc3cccc(NC(=O)N4CCCC4)c3)n2)ccc1N1CCCC1,0.3,45.2*,22.3,0.3
CCC1=[N+](CC(=O)c2ccccc2)CCn2cccc21,2.5*,-3.7,11.2,-0.8
COc1cccc(CC2(CO)CCCN(Cc3cc(OC)c(OC)c(OC)c3)C2)c1 (centres undefined),0.0,0.9,-1.8,-1.4
COc1ccc(-n2ncc3c(=O)[nH]cnc32)cc1,0.5,-1.9,12.3,-0.8
COc1ccc(C(=O)NNC(=O)CSc2nc3sc(C)c(C)c3c(=O)[nH]2)cc1,0.0,7.1,16.9,4.5
Oc1ccccc1/C=N\Nc1nc2ccccc2[nH]1,-0.8,-27.9,16.0,-0.1
O=C(c1ccc(F)cc1)N1CCN(Cc2ccc(Cl)cc2)CC1,0.0,16.0,50.0,-0.6
O=C(CN1CCCCCC1)N/N=C/c1ccc(F)c(Br)c1,-0.1,-12.5,32.2,-0.2
COc1cc([N+](=O)[O-])ccc1-c1cc2ccccc2oc1=O,0.0,-6.0,4.0,1.7
CC(C)(C)NC(=O)CSc1nnc(-c2ccco2)n1-c1ccc(F)cc1,-0.1,6.3,-21.9,-0.4
COC(=O)C(C)OC(=O)c1ccc(Cl)c([N+](=O)[O-])c1 (centres undefined),3.0*,7.2,5.5,1.2
CC(C)(C)C(=O)COc1ccc2c(C(F)(F)F)cc(=O)oc2c1,0.0,5.6,5.6,-0.1
CC[n+]1ccc(/C=C2\C=Cc3ccccc3N2C)cc1,-0.1,85.4*,2.3,0.2
Cc1nc2ccccn2c1-c1csc(N)n1,-0.2,44.2*,8.0,-0.6
SMILES,FBW7 activator,TEAD-YAP block,MITF inh,GPR151 ag
CCOC(=O)C1=C(C)NC2=C(C(=O)CC(c3ccc(Cl)cc3)C2)C1c1ccc2c(c1)OCO2 (centres undefined),1.4,9.0,14.5,-1.0
NC(C(=O)N1CCC(Nc2ccc3cnccc3c2)CC1)c1ccc(-c2ccccc2)cc1 (centres undefined),-0.2,-18.1,-12.4,-1.4
COc1ccc(OC)c(C2C=C(c3cccnc3)Nc3ncnn32)c1 (centres undefined),0.0,22.2,-4.0,-0.6
N#CC1(C#N)C(C(=O)C23CC4CC(CC(C4)C2)C3)C1c1ccc(Cl)s1 (centres undefined),0.0,-6.7,5.0,-0.4
CCCc1ccc(-c2ccc(C(=O)OCc3ccco3)cc2)nc1,-0.1,52.3*,1.0,-2.0
CN1CCN(c2ccc(-c3ccc4c(-c5cccc(O)c5)[nH]nc4n3)cn2)CC1,0.1,96.1*,-5.3,-0.2
c1ccc(CCNc2c3c(nc4ccccc24)CCC3)cc1,0.5,38.8*,-14.3,-0.1
O=C(Nc1ccc(Cl)cc1)c1cc([N+](=O)[O-])ccc1O,-0.1,72.0*,11.3,-10.0
NC(=O)c1ccc(-n2c(CCC(=O)O)ccc2-c2ccccc2)cc1,-0.1,-0.9,7.0,3.0
CCOc1ccc(CC(=O)Nc2ccccc2)cc1OCC,-0.1,-11.6,-6.6,-0.8
Cc1ccc(Cl)cc1Nc1nc2ccccc2n2nnnc12,0.2,-39.2,1.2,0.0
COc1ccccc1Nc1c2c(nc3ccccc13)CCC2,-0.5,53.9*,4.5,-0.3
CCOC(=O)C1=C(C)NC2=C(C(=O)CCC2)C1c1coc2ccc(Cl)cc2c1=O (centres undefined),2.3*,24.3,14.2,-0.5
COc1ccc(C(=O)N=c2sc3cc(F)ccc3n2C)c(OC)c1,0.1,55.3*,-1.2,-1.0
COc1ccc(CCN(C)C2CCCN(Cc3ccoc3)C2)cc1OC (centres undefined),0.0,10.9,10.7,0.4
CNC(=S)N/N=C\c1ccc([N+](=O)[O-])cc1,-0.1,34.1*,2.4,-1.1
O=C(NCCO)c1cnc(-c2ccccc2)s1,0.1,-16.9,0.7,0.5
COc1cc(C)ccc1OCCCN1CC(C)OC(C)C1 (centres undefined),0.1,-11.1,45.2,0.2
CCCNc1ncnc2nc(Nc3ccncn3)[nH]c12,-0.1,-7.7,-4.6,3.3
Cn1cc(-c2ccc3cnc(Nc4ccc(-n5cnc(-c6ccncc6)n5)cc4)nc3c2)cn1,0.8,45.3*,14.3,-1.4
O=C(Nc1ccc(-c2nc3ccccc3s2)cc1)C(F)(F)F,-0.2,67.4*,0.4,-6.5
O=c1c(-c2cnn(-c3ccccc3)c2)coc2cc(O)ccc12,0.1,33.0*,-21.7,-2.1
CC(C)CCC1(C2CCN(Cc3c(O)ccc4ccccc34)CC2)NC(=O)NC1=O (centres undefined),0.0,3.6,6.9,0.2
CCOC(=O)c1ccc(NC(=O)C2CC(=O)N(CCc3ccc(OC)c(OC)c3)C(=Nc3ccccc3)S2)cc1 (centres undefined),-0.1,3.8,3.1,-1.5
CCN1/C(=C/c2ccc3ccccc3[n+]2CC)Sc2c1ccc1ccccc21,-0.3,87.0*,42.6,1.4
CCN(CC)C(=O)C1CCCN(c2nc(NC3CCN(Cc4ccccc4)CC3)c3ncn(C4CCCCC4)c3n2)C1 (centres undefined),0.2,0.5,17.0,0.7
CC1CCN(C(=O)Cn2c(SCC(=O)N3CCc4ccccc43)nc3ccccc32)CC1,-0.1,2.2,5.3,1.7
Cc1cc(Nc2ccc(N3CCOCC3)cc2)nc(Nc2nc3ccccc3n2C)n1,-0.3,42.1*,6.8,1.1
O=S(=O)(O)c1cc(I)c(O)c2ncccc12,-0.4,0.4,122.8*,-0.3
COCCCNC(=O)c1cnn(-c2nccc(-c3ccc(OC)c(F)c3)n2)c1C1CC1,0.2,48.5*,13.1,-1.2

# From PubChem BioAssay
